# According to PubChem BioAssay (Tox21):
# “And” between values parts separate entries of the source, which are not always exact repeats. Identical values can stand only once. Records with an inconclusive call do not appear. A call without a number means that no potency is given here. Some structures have more than one record in an assay (separate samples or runs), and their calls can disagree. The source made the active and inactive calls. The call rests on the fitted dose curve; in most records, active means well fitted cell-killing curve with a large enough effect in the repeat runs; inconclusive means weak or mixed curves, or effect the other way; inactive means flat fitted curve, though single readings scatter.
# Assay: qHTS RealTime-Glo MT Cell Viability Assay in HepG2 cells - 40 hour (AID 1224870); further: nearly all actives have a fitted effect of over 50% in size
# Settings: RealTime-Glo luminescence; series mostly up to 76.8 µM
# Description: National Center for Advancing Translational Sciences [NCATS]
# NIH Chemical Genomics Center [NCGC]
# U.S. Environmental Protection Agency [EPA]
# National Institutes of Environmental Health Sciences [NIEHS]
# National Toxicology Program [NTP]
# U.S. Food and Drug Administration [FDA]
# Measure of cell viability is critical in the cell-base assay. Analysis of cell viability is necessary for the characterization of cell responses to cytotoxic drugs and environmental stress. A RealTime-Glo MT Cell Viability Assay to monitor cell viability in real time of continues cell culture during 40 hours of compound treatment was used to screen Tox21 10K library compounds in HepG2 cells. The RealTime-Glo MT Cell Viability Assay is a nonlytic, homogeneous, bioluminescent method to measure cell viability in real time using a simple, plate-based method. The assay involves adding NanoLuc luciferase and a cell-permeant prosubstrate to cells in culture. Viable cells reduce the proprietary prosubstrate to generate a substrate for NanoLuc luciferase. This substrate diffuses from cells into the surrounding culture medium, where it is rapidly used by the NanoLuc Enzyme to produce a luminescent signal. The signal correlates with the number of viable cells, making the assay well suited for cytotoxicity studies.
# Tox21 Assay Protocol Summary:
# The mixture of HepG2 cell suspension and reagents were dispensed at 600cells/6 ul/well in 1536-well tissue culture treated black solid bottom plates using a Multidrop dispenser. After the assay plates were incubated at a 37 C/5% CO2 incubator for 5 hours, 23 nL of compounds dissolved in DMSO, positive and negative controls was transferred to the assay plate by a pintool work station. The plates were incubated at 37 C for 40 hours. The luminescence intensity were measured at 0h, 8h, 16h, 24h, 32h and 40h time points using ViewLux plate reader during compound treatment.
# Potency means the concentration at half of the fitted maximal effect.
row,SMILES,Potency
1,C1CN(SSN2CCOCC2)CCO1,inactive
2,Clc1ccc(Sc2cc(Cl)c(Cl)cc2Cl)cc1,inactive
3,CC(=O)[C@@]1(O)CC[C@H]2[C@@H]3C[C@H](C)C4=CC(=O)C=C[C@]4(C)[C@@]3(F)[C@@H](O)C[C@@]21C,inactive
4,Cc1ccc(C)c(O)c1,inactive
5,CCCCCCC(C)O (stereo not given),inactive
6,CC(C)(C)c1cccc(C(C)(C)C)c1O,inactive
7,OCCNCCO,inactive
8,CCCCCCCC/C=C\CCCCCCCC(=O)O,inactive
9,C=C[C@H]1CN2CC[C@H]1C[C@H]2[C@H](O)c1ccnc2ccc(OC)cc12,inactive
10,CC(=O)O[C@]1(C(C)=O)CC[C@H]2[C@@H]3C=C(Cl)C4=CC(=O)CC[C@]4(C)[C@H]3CC[C@@]21C,inactive
11,CC(=O)O[C@]1(C(C)=O)CC[C@H]2[C@@H]3C=C(C)C4=CC(=O)CC[C@]4(C)[C@H]3CC[C@@]21C,inactive
12,Brc1nc2ccccc2s1,inactive
13,O=C(O)COCCN1CCN(C(c2ccccc2)c2ccc(Cl)cc2)CC1 (stereo not given),inactive
14,O=S1(=O)CCCO1,inactive
15,Oc1c(Cl)ccc(Cl)c1Cl,inactive
16,C=CN1CCCC1=O,inactive
17,Nc1cc([N+](=O)[O-])ccc1C(=O)O,inactive
18,CCCCCC=O,inactive
19,FC(F)(F)C(Cl)Br (stereo not given),inactive
20,NCCN,inactive and 13.8 µM (active)

row,SMILES,Potency
1,C1COCCN1,inactive
2,CCCOCCO,inactive
3,O=C(CCCN1CCC(O)(c2ccc(Cl)cc2)CC1)c1ccc(F)cc1,54.9 µM (active) and inactive
4,CCOC(=O)C(C)Oc1ccc(Oc2cnc3cc(Cl)ccc3n2)cc1 (stereo not given),inactive
5,[Na+],inactive and 38.9 µM (active)
6,COc1cc([C@H]2Oc3cc([C@H]4Oc5cc(O)cc(O)c5C(=O)[C@@H]4O)ccc3O[C@@H]2CO)ccc1O,inactive
7,CN1CCOCC1,inactive
8,c1ccc2c(c1)[nH]c1ccccc12,inactive
9,Nc1ccc(O)c(N)c1,inactive
10,C[C@]12C=CC(=O)C=C1CC[C@H]1[C@@H]3C[C@@H](O)[C@](O)(C(=O)CO)[C@@]3(C)C[C@H](O)[C@@]12F,inactive
11,C=C[Si](OCCOC)(OCCOC)OCCOC,inactive
12,CNC[C@H](O)c1ccc(O)c(O)c1,inactive
13,CC(C)[C@@H]1CC[C@@H](C)CC1=O,inactive
14,CC1(C)C(C=C(Cl)Cl)C1C(=O)OCc1cccc(Oc2ccccc2)c1 (stereo not given),inactive
15,CC(C)=CCO,inactive
16,O=C1CCc2ccccc2O1,inactive
17,COc1ccc(C(=O)c2ccccc2O)c(O)c1,inactive
18,CCCCCCCCCCC(CO)CCCCCCCC (stereo not given),inactive
19,Nc1cc(Cl)c(N)c(Cl)c1,inactive
20,Nc1ccc(N)c(Cl)c1,inactive
